Only some compounds are listed: those with a hit (about 7.3% of all), similar ones and a draw of the others.
HEK293 viab: cell viability loss counter-screen; HEK-293-SNCA-luc viability, GF-AFC fluorescence, 24 h; Potency, µM (series often up to 57.1 µM), inactives show at the highest dose activity change, negative = cytotoxicity, most hits filed as cytotoxic; hit rate 0.12% among 150,000;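 further: potency means the concentration at half of the fitted maximal effect; 0% = DMSO-treated cells and -100% = medium-only wells without cells; nearly all actives have a fitted effect of over 30% in size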
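Cytotoxicity counterscreen: after 24 h compound treatment of genome-edited SNCA-luciferase HEK-293 cells, live-cell protease substrate GF-AFC read by fluorescence after 30 min; activity scaled between DMSO (0%) and medium-only (-100%), curves Hill-fitted.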
IP6K1 inh: IP6K1 kinase inhibition; AID 1645851; activity change, % (series mostly up to about 58 µM); hit rate 0.81% among 140,000; IP6K1 kinase, ADP-Glo luminescence, 2 h; hits give low values; in the data active means activity change below about -25%
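ADP-Glo luminescence measures ADP made by human IP6K1 during a 2 h RT reaction with ATP/IP6 (mix at 1.3 mM/130 uM); top library doses 57.5 and 19.1 uM final.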
NIH3T3 tox: NIH 3T3 cell cytotoxicity. NIH 3T3 viability, CellTiter-Glo ATP luminescence, 48-72 h. Potency, µM (top dose mostly 96.7 µM), inactives show at the top dose activity change, negative = cytotoxicity, hits mostly inhibitors. hit rate 4.3% among 94,000; further: potency means the concentration at half of the fitted maximal effect; nearly all actives have a fitted effect of over 55% in size
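Viability of NIH 3T3 cells after 48 or 72 hr compound treatment at 37 °C was assessed by CellTiter-Glo, with luminescence imaged following a 10 min room-temperature step.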
HEK293 tox: cytotoxic compounds in HEK 293 cells. HEK 293 viability, ATP luminescence (CellTiter-Glo), 48-72 h. Potency, µM (series often up to 115 µM), without a hit: at the top dose activity change, negative = cytotoxicity, most hits filed as inhibitors. AID 1345083. hit rate 6.6% among 94,000; further: potency means the concentration at half of the fitted maximal effect; nearly all actives have a fitted effect of over 60% in size
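Viability of HEK 293 cells, plated at 250 cells/well, was judged by cellular ATP after compound treatment for 48 or 72 hr. Luminescence was imaged 10 min after CellTiter-Glo addition at room temperature.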
Luciferase inh: inhibitors of firefly (Photinus pyralis) luciferase; Potency, µM (highest dose often 115 µM), hits mostly inhibitors; purified P. pyralis luciferase, luminescence, biochemical; P08659; hit rate 2.5% among 76,000; further: potency means the concentration at half of the fitted maximal effect; nearly all actives have a fitted effect of over 65% in size
Target sequence (P08659 whole entry, looked up): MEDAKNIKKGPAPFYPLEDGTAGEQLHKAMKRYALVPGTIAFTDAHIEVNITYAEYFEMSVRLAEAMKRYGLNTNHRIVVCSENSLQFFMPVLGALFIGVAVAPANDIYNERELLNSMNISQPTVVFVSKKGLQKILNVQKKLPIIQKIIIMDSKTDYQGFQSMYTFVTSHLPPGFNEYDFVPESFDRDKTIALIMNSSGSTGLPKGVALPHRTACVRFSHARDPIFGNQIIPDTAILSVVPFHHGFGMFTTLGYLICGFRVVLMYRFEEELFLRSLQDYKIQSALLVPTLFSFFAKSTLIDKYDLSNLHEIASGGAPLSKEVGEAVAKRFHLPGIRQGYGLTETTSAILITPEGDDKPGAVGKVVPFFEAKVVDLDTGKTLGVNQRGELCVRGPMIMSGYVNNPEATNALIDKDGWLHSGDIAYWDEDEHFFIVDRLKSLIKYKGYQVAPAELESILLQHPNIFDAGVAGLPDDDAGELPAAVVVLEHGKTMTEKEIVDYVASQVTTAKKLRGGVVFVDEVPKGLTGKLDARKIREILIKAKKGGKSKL
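Biochemical qHTS: compound (6-point titration) added to 10uM D-luciferin plus 10uM ATP in Tris acetate pH 7.5 buffer with Mg, Tween-20 and BSA, then purified enzyme at 10nM; light output imaged.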
SNCA expr inhib: inhibitors of alpha-synuclein (SNCA) gene expression; Potency, µM (titrated, usually from 57.2 µM), inactives show top-dose activity change, negative = inhibition, actives largely listed as inhibitors; hit rate 0.17% among 140,000; HEK-293 SNCA-luciferase knock-in, luminescence, 24 h; AID 1671194;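 further: potency means the concentration at half of the fitted maximal effect; plate controls were DMSO cells for no effect and cell-free wells for full effect; nearly all actives have a fitted effect of over 45% in size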
Active calls of the source: *; [ ] = another dose, or the depositor's remark. Unless noted, the call rests on the fitted dose curve; in most records, active means well fitted curve in the direction sought with a large enough effect; inconclusive means small, poorly fitted or top-dose-only effect, or another doubt; inactive means no such curve, though single readings can be large; an effect the other way counts as inactive or inconclusive. Unless noted, on the % scale 0 is the no-effect control and ±100 the full control effect.

Results for CN1C(=O)C(CC(=O)N2CC(n3cccn3)C2)(Cc2ccccc2)c2ccccc21 (configuration not stated) ?
HEK293 viab: 5%; IP6K1 inh: 10; NIH3T3 tox: -11%; HEK293 tox: -1%; Luciferase inh: inactive; SNCA expr inhib: -6%

Results for COCCOC1CCN(S(=O)(=O)Cc2ccccc2)CC1 ?
HEK293 viab: -10%[12.5 µM]; IP6K1 inh: 1; NIH3T3 tox: inactive; HEK293 tox: 14%; Luciferase inh: inactive; SNCA expr inhib: -11%

What do the screens show for `Cc1ccc(Nc2ccnc(N3CCC(NC(=O)Nc4ccccc4)CC3)n2)cc1`?
HEK293 viab: -1%[12.5 µM]; IP6K1 inh: -5; NIH3T3 tox: inconclusive; HEK293 tox: inconclusive; SNCA expr inhib: 4%

How did O=S1(=O)NC2(CCCN(Cc3ccc(Cl)cc3)C2)COc2ccccc21 (configuration not stated) do in these assays?
HEK293 viab: -24%; IP6K1 inh: 14; NIH3T3 tox: 45µM*; HEK293 tox: inconclusive; SNCA expr inhib: 7%

How did CCN(Cc1ccccc1)C(=O)CCC1CCN(S(=O)(=O)c2ccccc2)CC1 do in these assays?
HEK293 viab: 3%; IP6K1 inh: 15; NIH3T3 tox: 28µM*; HEK293 tox: inconclusive; Luciferase inh: inactive; SNCA expr inhib: -29%

How did Cc1cnc(CCNC(=O)C2CC2)n1CC1CC1 do in these assays?
HEK293 viab: -8%; IP6K1 inh: 11; NIH3T3 tox: -1%; HEK293 tox: 1%; Luciferase inh: inactive; SNCA expr inhib: -2%

How did COCC1CN(Cc2sccc2C)CC12CCNCC2 (configuration not stated) do in these assays?
HEK293 viab: 8%; IP6K1 inh: 13; NIH3T3 tox: -22%; HEK293 tox: inconclusive; Luciferase inh: inactive; SNCA expr inhib: inconclusive

What do the screens show for `COCCn1cnc2ccc(-c3cccnc3OC)nc2c1=O`?
HEK293 viab: -8%[87.6 µM]; IP6K1 inh: 11; NIH3T3 tox: inconclusive; HEK293 tox: inactive; Luciferase inh: inactive; SNCA expr inhib: 34%[87.6 µM]

How did Cc1ccc2nc(C3CCCN(CC(C)C)C3)[nH]c(=O)c2c1 (configuration not stated) do in these assays?
HEK293 viab: 8%[87.6 µM]; IP6K1 inh: 24; NIH3T3 tox: -1%[138 µM]; HEK293 tox: -7%[172 µM]; Luciferase inh: inactive; SNCA expr inhib: 0%[87.6 µM]

How did COc1ccc(-c2cc(N3CCCN(C(=O)c4ccc(C(C)(C)C)cc4)CC3)n[nH]2)cc1 do in these assays?
HEK293 viab: inconclusive; IP6K1 inh: -11; NIH3T3 tox: inconclusive; HEK293 tox: 40µM*; Luciferase inh: inactive; SNCA expr inhib: -22%

How did COCCN1Cc2ccc(NCC(C)C)nc2C(C)(C(=O)Nc2cccc(F)c2)C1 (configuration not stated) do in these assays?
HEK293 viab: -3%[87.6 µM]; IP6K1 inh: 6; NIH3T3 tox: 25µM*; HEK293 tox: 45µM*; Luciferase inh: inactive; SNCA expr inhib: -17%[87.6 µM]

Results for CC(=O)Nc1cccc(-c2ccc3ncn(-c4ccc(F)cc4F)c(=O)c3n2)c1 ?
HEK293 viab: -9%[87.6 µM]; IP6K1 inh: -9; NIH3T3 tox: inconclusive; HEK293 tox: 89µM*; Luciferase inh: inactive; SNCA expr inhib: 15%[87.6 µM]

How did CCN1CCN(C(c2ccc(C)cc2)c2sc3nc(-c4ccco4)nn3c2O)CC1 (configuration not stated) do in these assays?
HEK293 viab: 0%; IP6K1 inh: 12; SNCA expr inhib: 41%

How did CN1CCN(c2ccc(-c3cn(C)c(=O)n4cc(CNc5ccccc5)nc34)cn2)CC1 do in these assays?
HEK293 viab: -1%[87.6 µM]; IP6K1 inh: -8; NIH3T3 tox: 50µM*; HEK293 tox: 71µM*; Luciferase inh: inactive; SNCA expr inhib: 88%[87.6 µM]

How did COc1cccc(-c2cnc([C@@H]3COCCN3Cc3cnc4ccccc4c3)[nH]2)c1 do in these assays?
HEK293 viab: -7%[87.6 µM]; IP6K1 inh: 6; NIH3T3 tox: -22%[138 µM]; HEK293 tox: 100µM*; Luciferase inh: inactive; SNCA expr inhib: 9%[87.6 µM]

How did Cc1ccc(C)c(NC(=O)CSc2ncc(S(=O)(=O)c3ccc(C)c(Cl)c3)c(=O)[nH]2)c1 do in these assays?
HEK293 viab: -2%; IP6K1 inh: 1; SNCA expr inhib: 40%

What do the screens show for `O=C(c1cccc(O)c1)N1CCc2c(n(Cc3cccnc3)n(-c3ccccc3)c2=O)C1`?
HEK293 viab: 1%[87.6 µM]; IP6K1 inh: 2; NIH3T3 tox: inconclusive; HEK293 tox: inactive; Luciferase inh: inactive; SNCA expr inhib: 23%[87.6 µM]

What do the screens show for `COc1ccc(-c2ccc3nc(-c4ccc(C)c(F)c4)oc3c2)c(OC)c1OC`?
HEK293 viab: 8%; IP6K1 inh: -1; NIH3T3 tox: -10%; HEK293 tox: -2%; Luciferase inh: inconclusive; SNCA expr inhib: -3%

How did CN(C)c1cccc(C(=O)N2CCCC(n3cc(-c4nc(C5CC5)no4)nn3)C2)c1 (configuration not stated) do in these assays?
HEK293 viab: 1%; IP6K1 inh: 6; NIH3T3 tox: -22%; HEK293 tox: inconclusive; Luciferase inh: inactive; SNCA expr inhib: 45%

How did Fc1ccc(-c2noc([C@@H]3Cc4nc[nH]c4CN3CCCc3ccccc3)n2)cc1Cl do in these assays?
HEK293 viab: -7%; IP6K1 inh: 14; NIH3T3 tox: inconclusive; HEK293 tox: inconclusive; Luciferase inh: inconclusive; SNCA expr inhib: 59%

Results for O=C1COc2ccc(Nc3cccnc3)nc2CN1Cc1ccc(C(F)(F)F)cc1 ?
HEK293 viab: -13%[87.6 µM]; IP6K1 inh: -2; NIH3T3 tox: inconclusive; HEK293 tox: 89µM*; Luciferase inh: inactive; SNCA expr inhib: inconclusive

What do the screens show for `Fc1ccc(CNc2cc3c(cn2)NCCN(Cc2ccccc2)C3)cc1`?
HEK293 viab: 4%[87.6 µM]; IP6K1 inh: -19; NIH3T3 tox: inconclusive; HEK293 tox: inconclusive; Luciferase inh: inactive; SNCA expr inhib: -18%[87.6 µM]

What do the screens show for `CC(C)c1noc(-c2cccn3c(CNC(=O)COc4ccc(F)cc4)nnc23)n1`?
HEK293 viab: -4%; IP6K1 inh: -2; NIH3T3 tox: -1%; HEK293 tox: 0%; Luciferase inh: inactive; SNCA expr inhib: -23%

Results for Fc1ccc(-c2noc([C@@H]3Cc4nc[nH]c4CN3Cc3ccccc3)n2)cc1Cl ?
HEK293 viab: -7%[87.6 µM]; IP6K1 inh: 0; NIH3T3 tox: 71µM*; HEK293 tox: 71µM*; Luciferase inh: inactive; SNCA expr inhib: 47%[87.6 µM]
